# From PubChem
# Only some compounds are listed: those with a hit (about 9.8% of all), similar ones and a draw of the others.
# CBFb RUNX1 block – CBF-beta/RUNX1 interaction disruption. Q01196+Q13951. AlphaScreen CBFb-His/RUNX1-biotin binding, biochemical. Potency, µM (top dose mostly 59.8 µM), usual class: inhibitors. 230,000 tested, under 10 active
#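 Interaction loss through any mechanism counts as activity. Pre-formed complex of His-CBF-beta and biotin-RUNX1 (30 nM apiece) is incubated with compound 15 min, then with 50 ng nickel and 50 ng streptavidin beads for 90 min before AlphaScreen detection.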
# ALDH1A1 block – inhibitors of human aldehyde dehydrogenase 1A1 | P00352 | Purified ALDH1A1, NADH fluorescence, propionaldehyde substrate | Potency, µM (series often up to 75.3 µM), actives largely listed as inhibitors | 220,000 compounds, 7.3% hits; active = well fitted inhibition curve with a large enough effect, not every such curve was filed as active; inconclusive = small, poorly fitted or top-dose-only effect, or another doubt; inactive = no such curve, though single readings can be large or run the other way
# HttQ103 aggreg – inhibitors of mutant huntingtin aggregate formation in PC12 cells; AID 1688; PC12 HttQ103-GFP aggregates, Acumen cytometry, 40 h; Potency, µM (titrated, usually from 46.1 µM), usual class: inhibitors; 220,000 compounds, 1.1% hits; also: nearly all actives have a fitted effect of over 60% in size
#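 Huntingtin Q103 exon 1–GFP aggregates in induced PC12 cells (100 nM tebufenozide) were quantified by cytometry from lysates, with compounds dosed in titration.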
# HTT ATP protect – Huntington cell model cytoprotection by ATP luminescence. PC12 HTT-Q103 induced, cytoprotection, ATP luminescence, 40 h. Potency, µM (titrated, usually from 56.4 µM), usual class: activators. 230,000 compounds, 0.14% hits. AID 1471; also: nearly all actives have a fitted effect of over 45% in size
#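 Quantitative HTS on tebufenozide-induced (100 nM) PC12 cells expressing HTTQ103 exon 1–GFP; compounds tested as a concentration series; survival measured via cellular ATP.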
# KDM4E inh – inhibitors of human JMJD2E histone demethylase | JMJD2E catalytic domain, FDH-coupled NADH fluorescence (FDH is formaldehyde dehydrogenase) | Potency, µM (series often up to 57.1 µM), most hits filed as inhibitors | 230,000 compounds, 1.6% hits | AID 2147; active = well fitted inhibition curve with a large enough effect, not every such curve was filed as active; inconclusive = small, poorly fitted or top-dose-only effect, or another doubt; inactive = no such curve, though single readings can be large or run the other way; also: nearly all actives have a fitted effect of over 50% in size
# Target sequence (B2RXH2 1-337 limits assumed): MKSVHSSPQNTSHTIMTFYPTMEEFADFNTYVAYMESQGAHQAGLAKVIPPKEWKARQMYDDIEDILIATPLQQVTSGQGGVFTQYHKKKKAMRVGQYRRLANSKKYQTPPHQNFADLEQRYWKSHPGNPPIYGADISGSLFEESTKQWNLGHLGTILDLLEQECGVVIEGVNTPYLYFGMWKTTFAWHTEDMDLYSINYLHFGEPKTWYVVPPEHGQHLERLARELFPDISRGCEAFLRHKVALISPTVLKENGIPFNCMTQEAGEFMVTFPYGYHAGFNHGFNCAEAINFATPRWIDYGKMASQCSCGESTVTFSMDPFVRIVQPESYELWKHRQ
# HPGD inh – inhibitors of human 15-hydroxyprostaglandin dehydrogenase (HPGD). P15428. purified HPGD, NADH fluorescence kinetic, PGE2 substrate. Potency, µM, hits mostly inhibitors. 150,000 compounds, 4.3% hits. AID 894; active = well fitted inhibition curve with a large enough effect, not every such curve was filed as active; inconclusive = small, poorly fitted or top-dose-only effect, or another doubt; inactive = no such curve, though single readings can be large or run the other way
# Target sequence (P15428 whole entry, looked up): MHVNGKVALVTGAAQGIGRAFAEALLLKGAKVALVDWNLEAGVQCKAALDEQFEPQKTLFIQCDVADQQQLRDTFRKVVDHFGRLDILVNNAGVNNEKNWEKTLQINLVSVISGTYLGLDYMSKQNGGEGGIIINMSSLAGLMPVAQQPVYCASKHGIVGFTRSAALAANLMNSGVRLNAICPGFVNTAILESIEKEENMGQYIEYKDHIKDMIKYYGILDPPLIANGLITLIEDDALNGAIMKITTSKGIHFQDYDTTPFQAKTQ
#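 20 nM HPGD preincubated 15 min at room temperature with compound in 50 mM Tris-HCl pH 8, 0.01% Tween 20. Started with 1 mM NAD+ and 30 uM prostaglandin E2; NADH fluorescence (360/450 nm) read 5 times over 30-s intervals, last minus first.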
# A number is an active result; . = inactive; ? = inconclusive; / = no result given; [ ] = another dose, or the depositor's remark. Unless noted, calls follow the shape of the dose curve; as a rule, active = well fitted curve in the direction sought with a large enough effect; inconclusive = small, poorly fitted or top-dose-only effect, or another doubt; inactive = no such curve, though single readings can be large; an effect the other way counts as inactive or inconclusive.
SMILES,CBFb RUNX1 block,ALDH1A1 block,HttQ103 aggreg,HTT ATP protect,KDM4E inh,HPGD inh
COc1ccc(N(C(=O)c2cccnc2)S(=O)(=O)c2cccc([N+](=O)[O-])c2)cc1,.,.,.,.[10 µM],.,/
Cc1nn(-c2ccccc2)c(N)c1N=Nc1ccc(Cl)cc1,?,.,3.5µM,.[10 µM],.,.
O=C(NCc1ccco1)c1sc2ccccc2c1Cl,.,?,.,.[10 µM],.,16µM
c1ccc(-c2ccc(OCCOCCn3cncn3)cc2)cc1,.,?,.,.,.,.
O=C(O)c1ccccc1-c1ccccc1C(=O)c1ccccc1,/,.[13.5 µM],/,.[10 µM],/,.
Cc1nc(NCCOc2ccccc2)sc1C(=O)Nc1ccccc1,.,/,.[9.22 µM],.[10 µM],.,/
COc1ccc(C(=O)NNC(=O)c2ccccn2)cc1,.,.,.,.[10 µM],.,?
O/N=C(\c1ccc(Cl)cc1Cl)c1ncc(C(F)(F)F)cc1Cl,.,?,.[9.22 µM],.,.,25µM
COc1cccc(C(=O)NN2c3ccccc3CCc3ccccc32)c1,.,.,.,.[10 µM],.,.
Cc1cc2c(=O)n(NC(N)=O)c(C)nc2s1,.,.,.,.[10 µM],.,.
S=c1[nH]cnc2sc(-c3ccccc3)cc12,.,.,.,.,.,/
CCOC(=O)C1C(C(=O)OC)=C(c2ccc(F)cc2)c2ccc(OC)cc2N1S(=O)(=O)C(F)(F)F (stereo not given),.,?,/,.,/,.
COc1ccc2[nH]cc(CC(=O)O)c2c1,.,.,.,/,?,.
Cc1ccc(C(=O)CSc2ncnc3ccccc23)o1,.,?,.,/,.,/
CC/C(=N/Nc1ccccc1)c1cnnc(-c2ccccc2)n1,.,10µM,.,.[10 µM],.,.
CCOC(=O)C1CCN(C(=O)c2cccnc2Oc2ccccc2)CC1,.,/,.[9.22 µM],.[10 µM],.,/
N#CCCN(Cc1cccnc1)C(=S)NC(=O)c1ccco1,.,11µM,.,.[10 µM],.,/
COc1ccc(Cl)cc1C(=O)CSc1nnnn1C1CCCC1,.,2µM,.,.,.,/
NC(=O)NCCCC(NC(=O)c1ccc(C#CC2(O)CCCCC2)cc1)C(=O)O (stereo not given),.,.,.,.,.,/
CN1CCN(CCCCOc2ccccc2C=O)CC1,.,22µM,/,/,.,/
COc1ccccc1NC(=O)COC(=O)C1CC1,.,.,.,.,.,/
NC(=O)Cc1nc(-c2ccc(Br)cc2)cs1,.,.,.,.[10 µM],.,.
Nc1ncnc2c1ncn2[C@H]1O[C@@H](CO)[C@@H](O)[C@H]1N,/,.[13.5 µM],/,.[10 µM],/,.
NCCc1c(-c2ccccc2)n(-c2ccccc2)c2ccccc12,.,?,?,.,.,/
CCN(CC(=O)NCc1ccc(Cl)cc1)CC(=O)Nc1ccc(C(N)=O)cc1,.,?,.,.,.,/
SMILES,CBFb RUNX1 block,ALDH1A1 block,HttQ103 aggreg,HTT ATP protect,KDM4E inh,HPGD inh
CCc1n[n+](CC(=O)c2ccccc2)c(N)s1,.,?,.,.[10 µM],.,/
COC(=O)c1c(CSc2cccc(C)c2)noc1C(=O)NCc1ccco1,.,?,.,.,.,11µM
COc1cc(C)c(S(=O)(=O)n2ccc(C)n2)cc1C,.,.,.,.[10 µM],.,.
CCCn1c(-c2ccc(F)cc2)nc2c(NCCN3CCCC3)nc(C)nc21,.,?,/,.,?,?
Cc1nc2c(=O)[nH]c3ccccc3c2o1,.,.,.[9.22 µM],.[10 µM],.,/
O=C(c1ccc(Cl)cc1)N1CCC(O)(CSc2ccc(Cl)cc2Cl)CC1,.,22µM,10µM,.[10 µM],.,.
Cc1cccc(C)c1NC(=O)c1ccc(-c2ccc(Cl)cc2Cl)o1,.,.,11.2µM,.,.,.
N=C1C(c2ccccc2)=C(O)C2CCc3ccccc3N12 (stereo not given),.,.,.,.,.,16µM
COc1ccc(NC(=O)CCCN2C(=O)/C(=C\c3ccco3)SC2=S)cc1,?,25µM,?,.[10 µM],.,.
NC(=S)N/N=C/c1ccccc1O,?,.,.[9.22 µM],.[10 µM],?,/
CC(C)CNC(=O)CSc1ccc(Cl)cc1,.,.,.,.[10 µM],.,16µM
COc1ccc(-c2ccc(C(=S)N3CCN(C(C)=O)CC3)o2)cc1,.,11.2µM,.,.,?,11.2µM
CSc1nnc(-c2ccco2)c(-c2ccco2)n1,?,3.5µM,?,.,?,8.9µM
CC12CN(Cc3ccccc3)CC(C)(CN(Cc3ccccc3)C1)C2=O,.,.,.,.,.,/
CN1CCc2c(n(CC(O)CN3C(=O)c4ccccc4S3(=O)=O)c3ccccc23)C1=O (stereo not given),.,10µM,.,.[10 µM],.,.
S=C1NC2(CCCCC2)Nc2ccccc21,.,?,.[9.22 µM],.[10 µM],?,/
CCOC(=O)C1=C(C)NC(=S)NC1c1ccc(C)s1 (stereo not given),.,2.51µM,.,.[10 µM],.,/
CC1CCN(c2c(NCC3CCC(C(=O)Nc4ccccn4)CC3)c(=O)c2=O)CC1 (stereo not given),.[2.36 µM],.,.,/,.,22µM
N#CC1=C(N)NC(SCC(=O)c2ccc(Cl)cc2)=C(C#N)C12CCCC2,.,28.2µM,?,.,.,?
O=C(Nc1ccc(F)cc1)Nc1cc(OCC(F)(F)F)cc(OCC(F)(F)F)c1,.,.,3.5µM,.[10 µM],.,.
Cc1cccc2cc(CN(Cc3ccco3)C(c3nnnn3CCc3ccccc3)C(C)C)c(=O)[nH]c12 (stereo not given),.,31.6µM,.[9.22 µM],.[10 µM],17.8µM,?
CC(=O)c1cc(F)ccc1OCC(=O)N1CCN(c2ccc(F)cc2)CC1,.,25µM,?,.,.,/
CCOC(=O)C(Sc1cc(-c2ccccc2)nc2ncnn12)C(C)=O (stereo not given),.,/,.[9.22 µM],.[10 µM],.,/
CCN(CC)CCc1c(C)[nH]c(C(=O)OCc2ccccc2)c1C,.,20µM,.[9.22 µM],.,.,.
Cc1cc(NC(=O)CSc2nnc(N)s2)c([N+](=O)[O-])cc1C,.,?,.,.,.,/
SMILES,CBFb RUNX1 block,ALDH1A1 block,HttQ103 aggreg,HTT ATP protect,KDM4E inh,HPGD inh
COc1ccccc1-c1nnc(SC/C(O)=C(\C#N)c2nc3ccccc3[nH]2)n1C1CCCCC1,.,?,.,/,.,35µM
Cc1ccc(OCC(O)Cn2c3ccccc3c3ccccc32)cc1 (stereo not given),.,.,.,.,?,.
COc1ccc(C(=O)NCc2nnc(SCC(=O)N3CCC(C)CC3)o2)cc1,.,?,.,.,.,/
CCN1C(=O)C(O)(CC(=O)c2ccc3c(c2)OCCO3)c2ccccc21 (stereo not given),.,?,.,.,.,.
Cc1ccccc1OCC(=O)Nc1ccc2c(c1)C(=O)c1ccccc1C2=O,.,18µM,.,.[10 µM],.,.
Cc1noc(/C=C/N(C)C)c1S(=O)(=O)N(C)CC(=O)N1CCc2ccccc21,.,.,.,.[10 µM],.,.
CN(Cc1ccccc1)S(=O)(=O)c1ccc(NS(=O)(=O)Cc2ccccc2)cc1,.,?,?,.[10 µM],.,.
